Measurements published in PubChem BioAssay (NCI).
The panel holds about 83,000 compounds, 20% with a hit somewhere; the sample as a whole holds those more often.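 For each line, cells grew in 96-well plates with the test compound present at a single concentration for 48 hours.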 Unmarked numbers belong to inactive results. Active and inactive are the calls of the source. How the source made its calls: active means growth percent below 10; inactive means the rest.

Tests used:
Experiment in all cases: NCI-60 one-dose screen, 48 h (100 = growth as untreated, 0 = no growth, -100 = all killed)
Settings in all cases: 10 µM unless noted
HCT-15 colon = tested on: HCT-15 colon
HT29 colon = tested on: HT29 colon
SNB-75 CNS = tested on: SNB-75 CNS
SNB-19 CNS = tested on: SNB-19 CNS
U251 CNS = tested on: U251 CNS
PC-3 prostate = tested on: PC-3 prostate
SK-MEL-5 melanoma = tested on: SK-MEL-5 melanoma
UACC-62 melanoma = tested on: UACC-62 melanoma
LOX IMVI melanoma = tested on: LOX IMVI melanoma
SK-MEL-28 melanoma = tested on: SK-MEL-28 melanoma

Row | Structure (SMILES) | growth (HCT-15 colon) | growth (HT29 colon) | growth (SNB-75 CNS) | growth (SNB-19 CNS) | growth (U251 CNS) | growth (PC-3 prostate) | growth (SK-MEL-5 melanoma) | growth (UACC-62 melanoma) | growth (LOX IMVI melanoma) | growth (SK-MEL-28 melanoma)
1 | Cc1ccc(-c2csc(N)n2)cc1 | 99.9% | 93.6% | 93.2% | 98.1% | 92.9% | 91.2% | 97.1% | 99% | 101% | 110%
2 | C[C@]12CCC(=O)C=C1CC[C@H]1[C@@H]3C[C@@H](O)[C@](O)(C(=O)CO)[C@@]3(C)C[C@H](O)[C@@]12F | 102% | 103% | 108% | 99.9% | 109% | 95.3% | 101% | 98% | 96% | 107%
3 | COc1cc(/C=C/C(=O)CC(=O)/C=C/c2ccc(OC(=O)C3C4CC5CC(C4)CC3C5)c(OC)c2)ccc1OC(=O)C1C2CC3CC(C2)CC1C3 (stereo not given) | 135% | 105% | 107% | 106% | 111% | 82.8% | 110% | 114% | 108% | 131%
4 | COC(=O)CC1=C(c2ccc([N+](=O)[O-])cc2)CCC1=O | 89.6% | 107% | 82% | 109% | 103% | 91.9% | 103% | 100% | 94.6% | 109%
5 | O=C(O)CNC(=O)C1(N2C(=O)c3ccccc3C2=O)CCCC1 | 106% | 105% | 88.2% | 99% | 107% | 104% | 100% | 94.5% | 97.2% | 104%
6 | COc1ccc2nc(N/N=C(\C)c3ccccn3)cc(C)c2c1 | -48.5% (active) | -45.5% (active) | -7.43% (active) | 23.9% | -85.5% (active) | 12.9% | -86.2% (active) | -44.2% (active) | -99.1% (active) | 20%
7 | Oc1ccc(/C=N/Nc2nc3ccccc3s2)c(O)c1 | 30.9% | 67.3% | 28.5% | 52.5% | 25.4% | 32.5% | 40.8% | 35.8% | 21.3% | 50.7%
8 | NS(=O)(=O)c1ccc(-n2ncc3c(SCc4ccccc4)ncnc32)cc1 | 93.7% | 94.1% | 102% | 93.9% | 98.3% | 90.9% | 79.5% | 92.8% | 92.8% | 107%
9 | O=C1C(=O)/C(=C/c2ccccc2)CCCCCC/C1=C/c1ccccc1 | 32.2% | -25.6% (active) | 68% | 67.9% | 11% | 55.4% | 88.2% | 79.6% | -73.5% (active) | 94.9%
10 | O=c1oc2c(cc1-c1ccc([N+](=O)[O-])cc1)C(O)Oc1ccccc1-2 (stereo not given) | 92.2% | 99.9% | 111% | 83.4% | 97.6% | 57.5% | 80.4% | 78.7% | 98.9% | 99.4%
11 | CC12CCC3C(=CCc4cc(O)ccc43)C1CCC2=O (stereo not given) | 96.1% | 94.5% | 104% | 103% | 98.7% | 88.9% | 97.5% | 88.9% | 102% | 103%
12 | COc1ccc(C(=O)/C=C/c2cccc(Nc3ccnc4cc(Cl)ccc34)c2)cc1 | 30.6% | 1.05% (active) | -1.22% (active) | 51.3% | 8.83% (active) | 33.7% | 7.89% (active) | 27.8% | 6.49% (active) | 44.6%
13 | CCCc1n(Cc2ccc3ccccc3c2)cc[n+]1Cc1ccc2ccccc2c1 | 53.8% | -22.5% (active) | -13.9% (active) | -7.08% (active) | 0.776% (active) | -2.89% (active) | -98.1% (active) | -67.2% (active) | -84.3% (active) | -40.3% (active)
14 | COc1ccc(NS(=O)(=O)N2CCCCC2)cc1 | 115% | 102% | 115% | 96.4% | 111% | 91.8% | 97.1% | 82.5% | 100% | 123%
15 | COc1cc(/C=C/C(=O)c2c(C)n([O-])c3ccc(Cl)cc3[n+]2=O)cc(OC)c1OC | 59% | 102% | 75.8% | 83.1% | 80.1% | 89.5% | 47% | 82.9% | 68.9% | 84%
16 | CCOC(=O)CCC(=O)O[C@H]1[C@H](O[C@@H]2[C@@H](C)[C@H](O[C@H]3C[C@@](C)(OC)[C@@H](O)[C@H](C)O3)[C@@H](C)C(=O)O[C@H](CC)[C@@](C)(O)[C@H](O)[C@@H](C)C(=O)[C@H](C)C[C@@]2(C)O)O[C@H](C)C[C@@H]1N(C)C | 98.1% | 102% | 91.5% | 112% | 101% | 92.6% | 104% | 102% | 102% | 117%
17 | C1=C(Cc2ccccc2)n2cnc3ncnc(c32)S1 | 71.8% | 55.7% | 45.8% | 94.1% | 78.8% | 78.2% | 86.1% | 54.5% | 9.31% (active) | 103%
18 | CCOC(=O)c1cnc2c(C)cc(C)cc2c1NCCCN(C)C | 28.2% | 13.1% | 51.1% | 42.4% | 28.3% | 22% | 46.5% | 46.7% | 23.2% | 76.2%
19 | CCOc1nc(-c2ccco2)n2nc(-c3ccco3)cc2n1 | 99.4% | 100% | 82.9% | 97.3% | 98.3% | 105% | 81.4% | 86.4% | 98.4% | 110%
20 | O=C(O)C1C(c2ccccc2)c2ccccc2C(O)C1CO (stereo not given) | 98.2% | 106% | 80.7% | 99.8% | 105% | 91.5% | 107% | 95.3% | 103% | 111%
21 | COc1cnc2c(c1)C(=O)c1c-2n(CCCNC(C)C)c(=O)c2cc(F)ccc12 | -5.08% (active) | 0.147% (active) | -22.5% (active) | 11% | -32.8% (active) | -5.02% (active) | -98.5% (active) | -44.2% (active) | -68% (active) | -11.1% (active)
22 | CC(C)Sc1nc(Cl)c(C#N)c(-c2ccc(F)cc2)n1 | 87.4% | 103% | 97.3% | 113% | 92.9% | 106% | 100% | 102% | 70.2% | 119%
23 | COc1ccc(-c2nnc3c4[nH]cnc4ncn23)c(OC)c1 | 29.2% | 19.5% | 39.2% | 96% | 41.1% | 40.7% | 49% | 23.7% | 5.63% (active) | 84.7%
24 | C1CCC(C(CC2CCCCN2)C2CCCCC2)CC1 (stereo not given) | 25% | -53.8% (active) | 7.79% (active) | 13.2% | -61.3% (active) | 23.9% | -94.3% (active) | -7.18% (active) | -95.5% (active) | -84.8% (active)
25 | O=C(Nc1ccccc1)c1cc(-n2cnc([N+](=O)[O-])c2)cc(-n2cnc([N+](=O)[O-])c2)n1 | 114% | 107% | 98.9% | 106% | 101% | 88.8% | 95.6% | 103% | 94.2% | 122%
26 | CC(=O)Nc1cc(C(c2ccccc2)c2ccccc2)cc(C(c2ccccc2)c2ccccc2)c1C | 50.5% | 47.8% | 34.2% | 71.4% | 46.8% | 15.4% | 45.6% | 50% | 53% | 56.8%
